A short description of test [1]: APR_HepG2_CellCycleArrest_24hr: Apredica 24-hour HepG2 Assay for Cell Cycle Arrest (AID 2282905).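 Note: cell cycle arrest scored as ratio of 2N to 4N nuclear DNA content.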 The settings on record: imaging, actives raise or lower the signal. The method in brief:
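HepG2 cells were exposed to compounds at 0.39–200 uM (ten concentrations, duplicate) in 0.5% v/v DMSO for 24 hr. After formaldehyde fixation and Triton permeabilization, Hoechst 33342-stained nuclei were imaged at 20x; DNA content was quantified, with bidirectional fitting against DMSO.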

Test [2] is described as follows: APR_HepG2_CellLoss_24hr: Apredica 24-hour HepG2 Assay for Cell Loss (AID 2282908).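 For AC50: fit in both directions so a hit may be cell loss or gain.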 As to conditions: high-content imaging. The gist of the method: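 Compounds were tested at 0.39–200 uM in duplicate with 0.5% v/v DMSO final. Cells were then fixed in 3.7% formaldehyde, Hoechst 33342 nuclei were imaged at 20x by HCS, and cell number was fitted bidirectionally against DMSO.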

The nature of test [3]: APR_HepG2_MicrotubuleCSK_24hr: Apredica 24-hour HepG2 Assay for Microtubule CSK Stabilty (AID 2282909). The settings on record: HepG2 microtubule cytoskeleton imaging, actives raise or lower the signal. The method in brief: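 HepG2 cells exposed 24 h to compounds at 0.39–200 uM (duplicate, 0.5% v/v DMSO final), then fixed, permeabilized and immunostained for alpha-tubulin with Hoechst 33342. Cytoskeleton imaged at 20x; bidirectional fit versus DMSO baseline.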

Test [4] can be described thus: APR_HepG2_MitoticArrest_24hr: Apredica 24-hour HepG2 Assay for Mitotic Arrest (AID 2282910). The settings on record: high-content imaging, actives raise or lower the signal. The method in brief: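 Compounds are dosed onto HepG2 cells across ten concentrations up to 200 uM for 24 hr. Cells are then fixed in 3.7% formaldehyde, permeabilised, and labelled for phospho-histone H3 and nuclei; images are scored by cell cycle analysis and fitted bidirectionally relative to DMSO.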

Test [5] is described as follows: APR_HepG2_MitoMembPot_24hr: Apredica 24-hour HepG2 Assay for Mitochondrial Membrane Potential (AID 2282911). The settings on record: imaging, actives raise or lower the signal. The gist of the method:
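Human hepatoma HepG2 cultures received ten compound concentrations up to 200 uM for 24 hr. Membrane-potential dye signal, captured by automated fluorescence microscopy, was scored for gain or loss against DMSO controls.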

Test [6] in a line: APR_HepG2_MitoMass_24hr: Apredica 24-hour HepG2 Assay for Mitochondrial Mass (AID 2282912). As to conditions: high-content imaging, actives raise or lower the signal. The method in brief:
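Human HepG2 liver cells were exposed for 24 hr to compounds at 0.39–200 uM (duplicates, 0.5% v/v DMSO final). They were stained live with 250 nM MitoTracker Red CMXRos for 30 min, fixed in 3.7% formaldehyde, and imaged by HCS fluorescence; signals were fitted bidirectionally against DMSO.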

A short description of test [7]: APR_HepG2_p53Act_24hr: Apredica 24-hour HepG2 Assay for p53 Activation (AID 2282913).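 Note: p53 protein immunofluorescence averaged per cell in HepG2 with Hoechst nuclei.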 The settings on record: high-content imaging, actives raise or lower the signal. The gist of the method: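 Automated fluorescence imaging quantifies p53 immunostaining in HepG2 cells after a 24 hr exposure (0.39–200 uM, duplicate, 0.5% DMSO). Nuclei are located by Hoechst 33342 staining.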

The nature of test [8]: APR_HepG2_CellCycleArrest_72hr: Apredica 72-hour HepG2 Assay for Cell Cycle Arrest (AID 2282914). The settings on record: high-content imaging, actives raise or lower the signal. The method in brief:
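Cell cycle arrest in HepG2 was scored from nuclear DNA content after 72 hr compound treatment (0.39–200 uM). Activity, either gain or loss, was fitted against the DMSO baseline.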

Test [9] is described as follows: APR_HepG2_CellLoss_72hr: Apredica 72-hour HepG2 Assay for Cell Loss (AID 2282915). The settings on record: high-content imaging. The gist of the method:
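Cell number comes from Hoechst 33342-labelled nuclei, imaged at 20x after 3.7% formaldehyde fixation. Dosing was 0.39–200 uM, ten concentrations in duplicate, 0.5% DMSO final, for 72 h. Bidirectional fit relative to DMSO baseline.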

The nature of test [10]: APR_HepG2_NuclearSize_24hr: Apredica 24-hour HepG2 Assay for Nuclear Size (AID 2282907). As to conditions: high-content imaging, actives raise or lower the signal. The gist of the method:
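HepG2 human liver cells were exposed for 24 hr to compounds at 0.39–200 uM (ten concentrations, duplicate) in 0.5% v/v DMSO. They were then formaldehyde-fixed, Triton-permeabilized and Hoechst 33342-stained, and nuclear diameter was imaged at 20x. Bidirectional fits were made against DMSO.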

Structures are written as SMILES. The source made the active and inactive calls. Rule for the calls: active = hit-call score of the fitted dose curve at least 0.9, where 1 is the maximum; inactive = score below 0.9.

On to `O=NN(c1ccccc1)c1ccccc1`, for which the compound was classed as inactive in [1], in test [2], in test [3], in test [4], in [5] and in [6]. Besides, the result in [7], in test [8] and in test [9] was inactive.
On to `ClC1=C(Cl)[C@]2(Cl)[C@@H]3[C@@H](Cl)[C@H]4O[C@H]4[C@@H]3C1(Cl)C2(Cl)Cl`, for which the half-maximal activity concentration (AC50) in test [1] was 80.1 µM (active); in [2], 81.7 µM (active); in test [7], 87.7 µM (active); in test [8], 86.3 µM (active); in [9], 75.4 µM (active). Besides, the result in [5] and in test [6] was inactive.
For `Cc1cc(O)ccc1Cl`, the compound was called inactive in test [1], in [2], in test [5], in [6], in test [7] and in test [8]. The result in [9] was inactive.
With `O=C(N[C@H]1CN2CCC1CC2)c1cc2ccoc2cn1`, the call in test [1], in test [2], in [3], in test [4], in [6] and in test [7] was inactive. Further, the compound was called inactive in test [8] and in test [9]. Further, the half-maximal activity concentration (AC50) in [5] was 0.0336 µM (active).
Regarding `COS(=O)(=O)OC`, the compound was called inactive in [1], in test [2], in [5], in test [6], in test [7] and in test [8]. Besides, the compound was classed as inactive in [9].
As for `CCCCCCOC(=O)c1ccccc1C(=O)OCCCCCC`, the outcome in [1], in test [10], in [6] and in [7] was inactive. Further, the concentration at half-maximal activity (AC50) in test [2] is 97.3 µM (active); in test [5] it was 112 µM (active); in [8], 109 µM (active); in test [9], 102 µM (active).
For the compound `Cc1cccc(C)c1N`, the result in test [1], in test [2], in test [3], in test [4], in test [5] and in test [6] was inactive. The call in test [7], in [8] and in test [9] was inactive.
For `Oc1ccc(Cl)cc1Cl`, the result in [1], in [2], in [5], in test [6], in test [7] and in test [8] was inactive. The outcome in [9] was inactive.
With `Cc1cc2c3c(c1)C(c1ccccc1)=N[C@@H](NC(=O)c1ccncc1)C(=O)N3CC2`, the result in test [1], in test [10], in test [2], in [5], in test [6] and in test [7] was inactive. In test [8], the compound was classed as inactive. Moreover, in [9], the AC50 is 90.9 µM (active).
`NS(=O)(=O)C(F)(F)C(F)(F)C(F)(F)C(F)(F)C(F)(F)C(F)(F)C(F)(F)C(F)(F)F`: the concentration at half-maximal activity (AC50) is 62.5 µM (active) in test [1]; 93.4 µM (active) in test [2]; 72.5 µM (active) in test [5]; 101 µM (active) in [7]; 46.1 µM (active) in [8]; 63.4 µM (active) in test [9]. Moreover, the compound was classed as inactive in [3] and in test [6].
Take `CCC(C)c1cc([N+](=O)[O-])cc([N+](=O)[O-])c1O` (stereo not given): the concentration at half-maximal activity (AC50) is 49.6 µM (active) in test [1], 100 µM (active) in [5], 75.8 µM (active) in test [8] and 51 µM (active) in test [9]. Further, the result in [2], in [6] and in test [7] was inactive.
With `CCC(C)(c1ccc(O)cc1)c1ccc(O)cc1`, the compound was called inactive in [1], in [3] and in test [8]. In addition, the half-maximal activity concentration (AC50) in [2] is 111 µM (active); in [5] it was 57.6 µM (active); in test [6], 127 µM (active); in test [7], 101 µM (active); in test [9], 108 µM (active).
With `CC(c1ccc(O)cc1)(c1ccc(O)cc1)c1ccc(O)cc1`, the result in test [1], in test [10] and in [8] was inactive. In addition, the concentration at half-maximal activity (AC50) in [2] was 113 µM (active); in test [5], 29.5 µM (active); in test [6], 109 µM (active); in test [7] it was 104 µM (active); in [9] it was 115 µM (active).
Take `O=C(NC(=O)c1cc(F)c(F)cc1Cl)Nc1cc(F)ccc1N1CCC(C(=O)O)CC1`: the compound was classed as inactive in test [1], in [2], in test [5], in [6], in test [7] and in [8]. Moreover, in [9], the compound was classed as inactive.
As for `c1cc2ccc3cccc4ccc(c1)c2c34`, the outcome in test [1], in test [2], in [6], in [7], in test [8] and in test [9] was inactive. Further, the AC50 in test [5] was 92.1 µM (active).
`CC(C)(O)C(=O)Nc1ccc([N+](=O)[O-])c(C(F)(F)F)c1`: the compound was classed as inactive in [1], in [2], in [5], in [6], in test [7] and in test [8]. In test [9], the outcome was inactive.
Consider `c1ccc(-c2ccccc2)cc1`, for which the call in test [1], in test [2], in test [5], in [6], in test [7] and in test [8] was inactive. For the same compound, the compound was classed as inactive in [9].
Consider `CCOC(=O)C(O)(c1ccc(Cl)cc1)c1ccc(Cl)cc1`, for which the AC50 in [1] is 54.1 µM (active); in test [2] it was 72.3 µM (active); in [5], 7.9 µM (active); in test [6], 59.5 µM (active); in test [7], 82.7 µM (active); in test [8] it was 44.7 µM (active). For the same compound, the AC50 in [9] is 69.6 µM (active).
With `C[C@]12CCC(=O)C=C1CC[C@@H]1[C@@H]2CC[C@]2(C)C(=O)CC[C@@H]12`, the compound was called inactive in [1], in test [2], in [4], in test [5], in test [6] and in [7]. For the same compound, the outcome in test [8] and in test [9] was inactive.

As a reminder, the AC50 is the concentration at which the activity in the assay is half-maximal.

(Values after PubChem BioAssay (EPA / NIEHS).)
